# Laboratory results reported in PubChem BioAssay AID1845 (The Scripps Research Institute Molecular Screening Center, 2009).
# Hit rate of the full screen: of about 290,000 compounds, about 490 (0.17%) were called active. Many of the other results were omitted from the sample, so actives are more common in it than they were. Unmarked numbers belong to inactive results. Rule as the data show it: active = inhibition above about 37%; inactive = the rest.
# Assay: compounds displacing fluorescent DNA intercalator, primary screen, artefact control for HCV NS3 helicase inhibitor project, biochemical, FID fluorescence (AID 1845);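 also: 0% = vehicle and 100% = reference compound; higher means more ethidium bromide displaced from hairpin DNA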
# Conditions: DNA fluorescent intercalator displacement, at 7.9 µM, hits give high values
row,SMILES,inhibition
1,c1ccc(C2NCc3ccccc3-n3cccc32)cc1 (stereo not given),9.21%
2,CCOC(=O)C1(CCc2ccccc2)CCN(Cc2ccco2)CC1,5.09%
3,O=C(C1CC(=O)N(C2CCCC2)C1)N1CCC2(CC1)OCCO2 (stereo not given),-1.99%
4,Cn1c(C(=O)N2CCC(C(=O)N3CCC4(CC3)OCCO4)CC2)cc2sccc21,-30.4%
5,COc1cccc(-c2nc3ccc(N4CCN(C)CC4)cc3[nH]2)c1,40.7% (active)
6,CCOC(=O)C1(Cc2ccc(Cl)cc2)CCN(C(C)CCn2cccn2)CC1 (stereo not given),37.1% (active)
7,CN1CCN(c2cc(N3CCNCC3)ccc2[N+](=O)[O-])CC1,14.7%
8,O=C(Cc1ccc(Cl)cc1)NCCN1CCN(C(=O)Cc2ccc(Cl)cc2)CC1,-26%
9,Cn1c(O)c(C(=Nc2ccc(F)cc2)c2ccccc2)c(=O)n(C)c1=O,1.2%
10,Cc1nc2ccc(N3CCN(C)CC3)cc2nc1C,7.94%
